Reference: PubChem BioAssay AID1159580 (chemical genetic matrix, 2015)
Among all 5,500 compounds or so, about 2,000 (36%) were called active. Inconclusive results (about 18%) are left out. Rule as the data show it: active = normalized growth mostly below about 0.91 (no sharp cut-off); inconclusive = no clear call, values can overlap the other calls; inactive = mostly above about 0.92. The list shows a part of the results.

Test: chemical genetic growth profiling, strain panel (AID 1159580);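 also: tested at 20 µM; growth read once vehicle control cultures reached saturation at 30 °C; 1 = growth at the plate median or of vehicle wells; lower values mean less growth of the strain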
Conditions: S. cerevisiae deletion strains, growth OD
[1] = locus YDL101C, strain DUN1, active compounds read low
[2] = locus YDR150W, strain NUM1, active compounds read low
[3] = locus YGR078C, strain PAC10, active compounds read low
[4] = locus YHR030C, strain SLT2, active compounds read low
[5] = locus YJR075W, strain HOC1, active compounds read low
[6] = locus YMR263W, strain SAP30, active compounds read low
[7] = locus YNL128W, strain TEP1, active compounds read low
[8] = locus YNL153C, strain GIM3, active compounds read low
[9] = locus YNL322C, strain KRE1, active compounds read low
[10] = locus YPL055C, strain LGE1, active compounds read low
[11] = locus YAL040C, strain CLN3, active compounds read low
[12] = locus YCL061C, strain MRC1 (second series), active compounds read low
[13] = locus YDR363W, strain ESC2, active compounds read low
[14] = locus YER002W, strain NOP16, active compounds read low
[15] = locus YMR307W, strain GAS1, active compounds read low
[16] = locus YNL175C, strain NOP13, active compounds read low
[17] = locus YNL197C, strain WHI3, active compounds read low
[18] = locus YNL224C, strain SQS1, active compounds read low
[19] = locus YOR083W, strain WHI5 (second series), active compounds read low

Measured: normalized growth

CCCC(C)(SCC(=O)O)SCC(=O)O
inactive: locus YAL013W, strain DEP1, active compounds read low 1 | locus YBR229C, strain ROT2, active compounds read low 1 | [1] 1.09 | [2] 1.03 | locus YEL061C, strain CIN8, active compounds read low 0.951 | [3] 1.02 | [4] 1.03 | locus YHR087W, strain rtc3, active compounds read low 0.98 | locus YJL187C, strain SWE1, active compounds read low 1 | locus YJR043C, strain POL32, active compounds read low 1.01 | [5] 1.04 | locus YKL190W, strain CNB1, active compounds read low 0.992 | locus YLR039C, strain RIC1, active compounds read low 0.981 | locus YLR058C, strain SHM2 (second series), active compounds read low 0.984 | locus YLR085C, strain ARP6, active compounds read low 1.02 | locus YLR262C, strain YPT6, active compounds read low 1.02 | locus YML094W, strain GIM5, active compounds read low 0.993 | locus YMR219W, strain ESC1, active compounds read low 0.999 | [6] 1.01 | [7] 0.985 | [8] 1.04 | locus YNL298W, strain CLA4 (second series), active compounds read low 1.02 | [9] 0.993 | locus YNR030W, strain Alg12, active compounds read low 1.01 | locus YOL006C, strain TOP1, active compounds read low 1 | [10] 1 | locus YPL241C, strain CIN2, active compounds read low 1.05 | locus YPR135W, strain CTF4, active compounds read low 1.08

CCCCCCCCCCCCCCSCC(=O)O
inactive: [11] 0.97 | [12] 1.01 | [2] 0.997 | [13] 0.993 | [14] 0.937 | [3] 0.998 | locus YGR229C, strain SMI1, active compounds read low 0.959 | [5] 0.99 | [6] 1 | [15] 0.992 | [16] 0.938 | [17] 0.957 | [18] 0.954 | [10] 0.955
active: [19] 0.825

N#CC(Cc1ccc(O)c(O)c1)C(=O)N1CCc2ccccc21 (stereo not drawn)
inactive: [11] 0.961 | [12] 0.986 | [2] 0.997 | [13] 0.97 | [14] 1.01 | [5] 0.995 | [15] 0.986 | [7] 0.996 | [8] 0.977 | [16] 0.999 | [17] 1.02 | [18] 0.994 | [9] 0.952 | [19] 0.965

C=CC(=O)N1CCc2cc([N+](=O)[O-])ccc21
inactive: locus YJL128C, strain PBS2, active compounds read low 0.842 | locus YPR111W, strain DBF20, active compounds read low 0.887
active: locus YAR019C, strain CDC15, active compounds read low 0.735 | locus YBL105C, strain PKC1, active compounds read low 0.778 | locus YBR135W, strain CKS1, active compounds read low 0.766 | locus YBR136W, strain MEC1, active compounds read low 0.764 | locus YBR160W, strain CDC28, active compounds read low 0.791 | locus YDL017W, strain CDC7, active compounds read low 0.8 | locus YDL028C, strain MPS1, active compounds read low 0.796 | [1] 0.789 | locus YDL108W, strain KIN28, active compounds read low 0.798 | locus YDL132W, strain cdc53, active compounds read low 0.725 | locus YDL214C, strain PRR2, active compounds read low 0.37 | locus YDR052C, strain DBF4, active compounds read low 0.827 | locus YDR054C, strain cdc34, active compounds read low 0.689 | locus YDR226W, strain ADK1, active compounds read low 0.839 | locus YDR477W, strain SNF1, active compounds read low 0.335 | locus YER123W, strain YCK3, active compounds read low 0.236 | locus YER133W, strain GLC7, active compounds read low 0.275 | locus YFL009W, strain cdc4, active compounds read low 0.739 | locus YFL029C, strain CAK1, active compounds read low 0.72 | locus YFR003C, strain YPI1, active compounds read low 0.807 | locus YFR019W, strain FAB1, active compounds read low 0.369 | locus YFR028C, strain CDC14, active compounds read low 0.805 | locus YGR040W, strain KSS1, active compounds read low 0.287 | locus YGR052W, strain FMP48, active compounds read low 0.308 | locus YGR092W, strain DBF2, active compounds read low 0.12 | [4] 0.253 | locus YHR079C, strain IRE1, active compounds read low 0.255 | locus YHR082C, strain KSP1, active compounds read low 0.263 | locus YHR205W, strain SCH9, active compounds read low 0.228 | locus YIL147C, strain SLN1, active compounds read low 0.794 | locus YJL095W, strain BCK1, active compounds read low 0.276 | locus YJL157C, strain FAR1, active compounds read low 0.315 | locus YJR016C, strain ILV3, active compounds read low 0.742 | locus YJR066W, strain TOR1 (second series), active compounds read low 0.24 | locus YJR066W, strain TOR1, active compounds read low 0.274 | locus YKL048C, strain ELM1, active compounds read low 0.556 | locus YKL067W, strain YNK1, active compounds read low 0.35 | locus YKL101W, strain HSL1, active compounds read low 0.46 | locus YKL193C, strain SDS22, active compounds read low 0.729 | locus YKL203C, strain TOR2, active compounds read low 0.355 | locus YLR113W, strain HOG1, active compounds read low 0.247 | locus YLR133W, strain CKI1, active compounds read low 0.409 | locus YLR403W, strain SFP1, active compounds read low 0.271 | locus YML070W, strain DAK1, active compounds read low 0.311 | locus YMR001C, strain CDC5, active compounds read low 0.744 | locus YMR205C, strain PFK2 (second series), active compounds read low 0.424 | locus YMR277W, strain FCP1, active compounds read low 0.746 | locus YNL006W, strain LST8, active compounds read low 0.754 | locus YNL020C, strain ARK1, active compounds read low 0.412 | locus YNL161W, strain CBK1, active compounds read low 0.737 | locus YNL183C, strain NPR1, active compounds read low 0.22 | locus YNL207W, strain RIO2, active compounds read low 0.757 | locus YNL222W, strain SSU72, active compounds read low 0.734 | locus YNL307C, strain MCK1 (second series), active compounds read low 0.323 | locus YOL078W, strain AVO1, active compounds read low 0.71 | locus YOL136C, strain PFK27, active compounds read low 0.316 | locus YOR061W, strain CKA2, active compounds read low 0.498 | locus YOR119C, strain RIO1, active compounds read low 0.334 | locus YOR231W, strain MKK1, active compounds read low 0.255 | locus YOR329C, strain SCD5, active compounds read low 0.759 | locus YPL031C, strain PHO85, active compounds read low 0.268 | locus YPL153C, strain RAD53, active compounds read low 0.273 | locus YPL204W, strain HRR25, active compounds read low 0.282 | locus YPL209C, strain IPL1, active compounds read low 0.778 | locus YPL256C, strain CLN2, active compounds read low 0.299 | locus YPR025C, strain CCL1, active compounds read low 0.764 | locus YPR106W, strain ISR1, active compounds read low 0.864 | strain NNK1, active compounds read low 0.824 | strain TSCII, active compounds read low 0.643
